Screening data from PubChem.
AmpC inh detg: AmpC beta-lactamase inhibition with detergent present | P00811 | AmpC hydrolysis of nitrocefin, absorbance 480 nm, 0.01% Triton | Potency, µM (series often up to 114 µM), for inactives: at the top dose activity change, negative = inhibition, usual class: inhibitors | actives 0.041% (n = 370,000) | AID 485294;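 also: 0% = no-compound wells and -100% = no-enzyme wells; nearly all actives have a fitted effect of over 25% in size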
Target sequence (P00811 whole entry, looked up): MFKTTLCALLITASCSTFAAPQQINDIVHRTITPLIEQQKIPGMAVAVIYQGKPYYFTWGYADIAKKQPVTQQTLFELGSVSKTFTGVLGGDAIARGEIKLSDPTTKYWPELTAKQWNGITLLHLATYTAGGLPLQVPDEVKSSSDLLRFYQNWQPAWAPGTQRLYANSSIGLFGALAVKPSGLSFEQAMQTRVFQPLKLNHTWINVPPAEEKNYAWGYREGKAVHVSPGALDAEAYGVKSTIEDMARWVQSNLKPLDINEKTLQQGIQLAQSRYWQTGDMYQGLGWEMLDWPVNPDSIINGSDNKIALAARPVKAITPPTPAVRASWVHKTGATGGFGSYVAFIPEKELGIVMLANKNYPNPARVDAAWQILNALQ
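20 mM phosphate pH 7.0 + 0.01% (detergent screen) or 0.0001% Triton X-100; 5.3 nM AmpC reagent; cpd preinc 15 min RT; nitrocefin (800 uM stock) to start; A480 q20 s × 4 min; Activity was normalised to no-enzyme and no-compound control wells.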
AmpC no deterg: blocks E. coli AmpC beta-lactamase in detergent-free assay; AmpC nitrocefin hydrolysis, absorbance 480 nm, 0.0001% Triton; P00811; Potency, µM (doses to about 57.1 µM), inactives show at the highest dose activity change, negative = inhibition, actives largely listed as inhibitors; actives 0.52% (n = 330,000);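 also: plate controls were no compound for no effect and no enzyme for full effect; nearly all actives have a fitted effect of over 20% in size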
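20 mM phosphate pH 7.0 + 0.01% (detergent screen) or 0.0001% Triton X-100; 5.3 nM AmpC reagent; cpd preinc 15 min RT; nitrocefin (800 uM stock) to start; A480 q20 s × 4 min; Activity was normalised to no-enzyme and no-compound control wells.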
SARS PLpro yeast: blocks SARS-CoV papain-like protease in a yeast assay. S. cerevisiae expressing SARS-CoV PLpro, growth rescue. Potency, µM (titrated, usually from 32.9 µM), without a hit: at the highest dose activity, positive = growth rescue, hits mostly activators. actives 0.19% (n = 330,000); calls by dose curve; also: 0% is about no effect; nearly all actives have a fitted effect of over 55% in size
Tb PYK inh: blocks Trypanosoma brucei pyruvate kinase | AID 624173 | actives 0.12% (n = 410,000) | TbPYK enzyme, Kinase-Glo Plus ATP luminescence, 45 min | Q57TT1 | Potency, µM (series often up to 76.8 µM), for inactives: at the top dose activity, negative = inhibition, usual class: inhibitors; also: % is scaled to controls: 0 for no effect and ±100 for the full control effect; nearly all actives have a fitted effect of over 50% in size
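Activity of T. brucei pyruvate kinase was followed by Kinase-Glo Plus luminescence after the enzyme reacted 45 min at room temperature with 130 uM ADP (final) and substrate. Test compounds were added before ADP at multiple concentrations.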
Sm TGR inh: inhibitors of Schistosoma mansoni thioredoxin glutathione reductase. Q962Y6. purified TGR, DTNB reduction, TNB absorbance 405 nm. Potency, µM (series often up to 114 µM), without a hit: top-dose activity change, negative = inhibition, hits mostly inhibitors. actives 3% (n = 360,000); also: % is scaled to controls: 0 for no effect and ±100 for the full control effect; nearly all actives have a fitted effect of over 60% in size
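First, TGR (20 nM dispensed) and NADPH were mixed with compound. Second, a 15 min room-temperature incubation followed. Third, further NADPH and then DTNB were added to start the reaction. Finally, TNB absorbance was monitored kinetically.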
RE007 growth inh: less growth of the S. pombe RE007 Vpr strain | AID 651644 | actives 0.21% (n = 360,000) | Potency, µM (series often up to 92.2 µM), without a hit: at the top dose activity change, negative = less growth, hits mostly inhibitors | S. pombe RE007 Vpr strain, BacTiter-Glo ATP luminescence, 24 h; active = well fitted falling curve with a large enough effect; inconclusive = small, poorly fitted or top-dose-only effect; inactive = no such curve, though single readings can be large or run the other way; also: % is scaled to controls: 0 for no effect and ±100 for the full control effect; nearly all actives have a fitted effect of over 50% in size
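Fission yeast strain RE007, carrying one chromosomally integrated HIV-1 vpr copy, was seeded at OD 0.01 in PMG+AL medium with 23 nL pinned compound. After 24 h at 30 °C and 99% humidity, viability was read by BacTiter-Glo luminescence.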
The depositor's hits bear a star; [ ] = remark or other dose. An excerpt weighted towards active compounds, which were near 3.3% of everything screened. Unless noted, calls follow the shape of the dose curve; as a rule, active = well fitted curve in the direction sought with a large enough effect; inconclusive = small, poorly fitted or top-dose-only effect, or another doubt; inactive = no such curve, though single readings can be large; an effect the other way counts as inactive or inconclusive. Potency is read from the fitted curve at half-maximal effect.

How did CC(C)Cn1c(C(C)C)nc([N+](=O)[O-])c1Sc1ccc(Cl)cn1 do in these assays?
AmpC inh detg: inconclusive; AmpC no deterg: 27%; SARS PLpro yeast: -11%; Tb PYK inh: -10%; Sm TGR inh: -28%; RE007 growth inh: 16%

Results for CC1(C)Cc2c(C#N)c(OCC(=O)c3ccc(Cl)cc3)nc(-c3ccoc3)c2CO1 ?
AmpC inh detg: inconclusive; AmpC no deterg: -15%; SARS PLpro yeast: -2%; Tb PYK inh: -14%; Sm TGR inh: 40µM*; RE007 growth inh: 0%

What do the screens show for `CCc1ccc(NC(=O)N2c3ccccc3Sc3ccccc32)cc1`?
AmpC inh detg: 11%; Tb PYK inh: -1%; Sm TGR inh: 8%

What do the screens show for `Cc1c(C(=O)OCCOC(C)C)[nH]c2c1C(=O)CC(c1ccco1)C2` (stereo not given)?
AmpC inh detg: -4%; AmpC no deterg: -46%; SARS PLpro yeast: -14%; Tb PYK inh: -6%; Sm TGR inh: inconclusive; RE007 growth inh: -8%

How did Cc1cc(C)c2oc(-c3cccc(NC(=O)c4cc5ccccc5o4)c3)nc2c1 do in these assays?
AmpC inh detg: 14%; Tb PYK inh: 0%; Sm TGR inh: 7%

What do the screens show for `Cc1cccc2cc(C(c3nnnn3C(C)(C)C)N3CCN(C(=O)c4ccco4)CC3)c(=O)[nH]c12` (stereo not given)?
AmpC inh detg: -5%; AmpC no deterg: -3%; SARS PLpro yeast: 2%; Tb PYK inh: -4%; Sm TGR inh: -6%; RE007 growth inh: -4%

Results for CCOC(=O)c1c(-c2ccc(C)cc2)csc1NC(=O)/C(C#N)=C/c1ccc(O)c(OC)c1 ?
AmpC inh detg: -5%; AmpC no deterg: 8.9µM*; SARS PLpro yeast: 6%; Tb PYK inh: -3%; Sm TGR inh: -1%; RE007 growth inh: 1%

How did Cc1ccc2[nH]c(=O)c(C(c3nnnn3C(C)(C)C)N3CCN(C(=O)c4ccco4)CC3)cc2c1 (stereo not given) do in these assays?
AmpC inh detg: -9%; AmpC no deterg: -1%; SARS PLpro yeast: 4%; Tb PYK inh: -4%; Sm TGR inh: inconclusive; RE007 growth inh: 20%

What do the screens show for `O=S(=O)(O)OCC1OC(COS(=O)(=O)O)(C2(OS(=O)(=O)O)OC(CO)C(OS(=O)(=O)O)C(OS(=O)(=O)O)C2OS(=O)(=O)O)C(OS(=O)(=O)O)C1OS(=O)(=O)O` (stereo not given)?
Tb PYK inh: -3%

Results for O=C(CCN1CCCCC1)c1ccc2c(c1)OCO2 ?
AmpC inh detg: 0%; AmpC no deterg: -34%; SARS PLpro yeast: -18%; Tb PYK inh: -6%; Sm TGR inh: 0.28µM*; RE007 growth inh: 7.9µM*

What do the screens show for `CC(=O)SC(C[N+](=O)[O-])c1cn(C(C)=O)c2ccccc12` (stereo not given)?
AmpC inh detg: 3%; AmpC no deterg: -19%; SARS PLpro yeast: -44%; Tb PYK inh: inconclusive; Sm TGR inh: 4.5µM*; RE007 growth inh: inconclusive

How did COC(=O)c1c(C)sc(-c2c(-c3cccc(Cl)c3)[nH]c3c2c(=O)[nH]c(=O)n3C)c1O do in these assays?
AmpC inh detg: 4%; Tb PYK inh: -6%; Sm TGR inh: 0%

Results for NNC(=S)NCc1ccco1 ?
AmpC inh detg: 0%; AmpC no deterg: -42%; SARS PLpro yeast: 0%; Tb PYK inh: -21%; Sm TGR inh: -1%; RE007 growth inh: -10%

What do the screens show for `COc1ccc(NC(=S)NC(=O)Cc2ccccc2)c(OC)c1`?
AmpC inh detg: inconclusive; AmpC no deterg: -36%; SARS PLpro yeast: 8%; Tb PYK inh: -2%; Sm TGR inh: 10µM*; RE007 growth inh: 22%

Results for COc1cccc(/C=C2\CCC(C3CCCC3)C2=O)c1 (stereo not given) ?
AmpC inh detg: -2%; AmpC no deterg: -30%; SARS PLpro yeast: -1%; Tb PYK inh: 2%; Sm TGR inh: 40µM*; RE007 growth inh: 0%

How did CCc1cc(OC)c(CC(C)N)cc1OC (stereo not given) do in these assays?
Tb PYK inh: -6%[157 µM]

How did Cc1cc(C)c2nc(N3CCCN(C(=O)c4ccco4)CC3)c(C#N)cc2c1 do in these assays?
AmpC inh detg: 4%; AmpC no deterg: 40%; SARS PLpro yeast: 8%; Sm TGR inh: 2µM*; RE007 growth inh: 0%[3.69 µM]

How did O=C(CN1CCN(C2CCCCC2)CC1)c1c[nH]c2ccccc12 do in these assays?
AmpC inh detg: 5%; AmpC no deterg: -28%; SARS PLpro yeast: -4%; Tb PYK inh: -15%; Sm TGR inh: -3%; RE007 growth inh: 3%

How did CCOC(=O)C(NS(=O)(=O)c1ccccc1)(C(F)(F)F)P(=O)(OC(C)C)OC(C)C (stereo not given) do in these assays?
AmpC inh detg: -12%; AmpC no deterg: -1%; SARS PLpro yeast: -1%; Tb PYK inh: -3%; Sm TGR inh: 35µM*; RE007 growth inh: 1%

What do the screens show for `CCOC(=O)c1c(-n2c(C)cc(C=C3C(=O)NC(=S)NC3=O)c2C)sc2c1CCCC2`?
AmpC inh detg: -7%; AmpC no deterg: -32%; SARS PLpro yeast: -15%; Tb PYK inh: inconclusive; Sm TGR inh: 11µM*; RE007 growth inh: -13%

What do the screens show for `O=c1ccc2c(-c3ccccc3)c3ccc(O)cc3oc-2c1`?
AmpC inh detg: -5%; AmpC no deterg: -53%; SARS PLpro yeast: 1%; Tb PYK inh: 8%; Sm TGR inh: 8.9µM*; RE007 growth inh: 6%

What do the screens show for `Cc1ccc2oc(=O)c3cc(C(=O)NCCCOC(C)C)sc3c2c1`?
AmpC inh detg: 16%; Tb PYK inh: -8%; Sm TGR inh: -1%

What do the screens show for `CCOC(=O)CNC(=O)CSc1ccc2nnc(-c3ccc(F)cc3)n2n1`?
AmpC inh detg: inconclusive; AmpC no deterg: -15%; SARS PLpro yeast: 0%; Tb PYK inh: -16%; Sm TGR inh: -2%; RE007 growth inh: -16%

Results for N#CC1=C(N)N(c2ccc(F)cc2)C2=C(C1c1ccc(O)cc1)S(=O)(=O)CC2 (stereo not given) ?
AmpC inh detg: 2%; AmpC no deterg: -39%; SARS PLpro yeast: 2%; Tb PYK inh: -26%; Sm TGR inh: 1.8µM*; RE007 growth inh: -7%

Results for COc1ccc(OC)c(C2CC(=O)N3CN(c4cccc(Cl)c4C)CSC3=C2C#N)c1 (stereo not given) ?
AmpC inh detg: 0%; AmpC no deterg: -54%; SARS PLpro yeast: 11%; Tb PYK inh: 3.5µM*; Sm TGR inh: 10µM*; RE007 growth inh: 1%

Results for O=C(CN1CCN(c2ccccc2F)CC1)c1ccc(O)c(O)c1 ?
AmpC inh detg: -2%; AmpC no deterg: -30%; SARS PLpro yeast: 2%; Tb PYK inh: -15%; Sm TGR inh: inconclusive; RE007 growth inh: -10%

Results for CC(c1ccccc1)N(NC(=O)C(O)(c1ccccc1)c1ccccc1)C(=O)c1ccccc1 (stereo not given) ?
AmpC inh detg: inconclusive; AmpC no deterg: -16%; SARS PLpro yeast: 13%; Tb PYK inh: -13%; Sm TGR inh: 94%; RE007 growth inh: -6%
